Measurements from PubChem BioAssay (NCI).
About 83,000 compounds went through this panel and 20% of them were active in at least one assay; those are over-represented in the sample as a whole.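 Assay: single dose, 48 h. Readout: percent growth (0 = no net growth; negative = cell death). Active: <10.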 A number with no mark means an inactive call. The source made the active and inactive calls.

System: HL-60(TB) leukemia
Assay: NCI-60 one-dose screen, 48 h (100 = growth as untreated, 0 = no growth, -100 = all killed)
Conditions: 10 µM unless noted

SMILES	growth
O=C1[C@H]2Cc3c([nH]c4ccccc34)[C@@H](c3ccc(Cl)cc3)N2C(=O)CN1C1CCN(Cc2ccccc2)CC1	12.9%
COc1cc(NC2=C(Cl)C(=O)c3nc(C)ccc3C2=O)cc(OC)c1	-13.4% (active)
CN(C)CCNC(=O)c1ccc(-c2nc3ccc4[nH]ncc4c3c3c2COCC3)cc1	-32.6% (active)
CCCC(=O)NC(c1ccc(N(CC)CC)cc1)c1cc(C)c2cccnc2c1O (centres undefined)	-25% (active)
Cc1noc(C)c1CSc1nc2ccccc2n1-c1ccccc1	111%
O=C(CSc1nc2ccccc2c(=O)n1-c1ccc(Cl)cc1)N/N=C/c1ccc(N2CCCCC2)cc1	108%
c1ccc(CNc2ncnc3ccc(-c4cnc5[nH]ncc5c4)cc23)cc1	63.8%
O=c1c2cc(-c3ccc(F)cc3F)ccc2n(Nc2ccccc2)c(=O)n1-c1cccc(C(F)(F)F)c1	-45.5% (active)
O=S(=O)(NCCNc1nccc(-n2cnc3ccccc32)n1)c1ccc(Br)cc1	114%
N#Cc1cnc2ccc(-c3cnc(N)nc3)cc2c1N1CCc2cc(F)c(Cl)cc21	-11.7% (active)
C[C@@H](Nc1c(C#N)cnc2ccc(-c3cnc(Cl)c(NS(C)(=O)=O)c3)cc12)c1ccccc1	-28.4% (active)
Nc1ncc(-c2ccc3ncnc(N4CCc5cc(F)c(F)cc54)c3c2)cn1	37.1%
CC(C)Sc1nc(Nc2ccc(S(N)(=O)=O)cc2)c(C#N)c(-c2ccc(F)cc2)n1	45.4%
CC1(C)CC[C@]23CC[C@]4(C)[C@H](CC[C@@H]5[C@@]6(C)CC[C@H](NCO)C(C)(C)[C@@H]6CC[C@]54C)[C@H]2[C@H]1OC3	4.17% (active)
COc1cc(/C=N/NC(=O)c2cn(C3CC3)c3c(OC)c(N4CC5CCCNC5C4)c(F)cc3c2=O)ccc1O (centres undefined)	-40.3% (active)
Cc1ccc2c(n1)C(=O)C(Cl)=C(Nc1cccc(C(=O)OC(C)(C)C)c1)C2=O	16.7%
N=c1c2cc(-c3ccccc3)oc2ncn1/N=C/c1ccc(Cl)cc1	116%
CN(C)CCCOc1c2ccc(Cl)cc2nc2c1oc1ccc(Cl)cc12	18.9%
C#C[C@]1(O)CC[C@H]2[C@@H]3CC=C4c5sc(Nc6cccc(C)n6)nc5CC[C@]4(C)[C@H]3CC[C@@]21C	-8.95% (active)
CCOC(=O)c1nn(-c2ccc(C)cc2)c(=O)c2c(N)c(C#N)c(-c3ccc(OC)cc3)cc12	125%
C#Cc1nc(/C=C/C(=O)NO)cs1	-58.7% (active)
O=C1[C@@H]2Cc3c([nH]c4ccccc34)[C@H](c3ccc(Br)cc3)N2C(=O)CN1C1CCN(Cc2c(Cl)cccc2Cl)CC1	-79% (active)
CC1=CC(=O)C2=C(C)CC(OC(=O)CCc3ccccc3)[C@@H]3[C@H](OC(=O)[C@@H]3C)[C@@H]12 (some centres undefined)	87.9%
COc1cc(/C=C2/C(=O)Nc3ccc(Cl)cc32)ccc1OCc1ccc(Cl)cc1	102%
C=C1C(=O)O[C@@H]2C[C@@H](C)[C@H](OC)CC(=O)[C@](C)(OC(C)=O)C[C@H](OC(=O)/C(C)=C\C)[C@@H]12	69.3%
CN1CCN(c2nc(-c3csc(-c4ccccc4)n3)cc3ccccc23)CC1	6.57% (active)
Cc1ccccc1N1CCN(C2=C(Cl)C(=O)c3ncccc3C2=O)CC1	4.21% (active)

SMILES	growth
COc1ccc2c(c1)c(-c1nnc(N)nc1-c1c[nH]c3ccc(F)cc13)cn2C	-0.122% (active)
C[C@H](Nc1ncnc2ccc(-c3cnc(Cl)c(NS(C)(=O)=O)c3)cc12)c1ccccc1	-17.6% (active)
COc1ccc2c(c1)c(/C=N/Nc1ccnc3cc(Cl)ccc13)cn2C	-52.2% (active)
COC[C@]12CC[C@@H](C)[C@H](C)[C@H]1C1=CC[C@@H]3[C@@]4(C)CCCNC(C)(C)[C@@H]4CC[C@@]3(C)[C@]1(C)CC2	-47.1% (active)
Cn1ncc2c(C(=O)c3ccc(F)cc3)nc(C(C)(C)C)nc21	91.2%
CN(Cc1ccccc1)S(=O)(=O)/N=C1\NC(=O)NC1=C(Cl)Cl	-29.8% (active)
CCOC(=O)c1c(Nc2ccccc2)nn2c(N)c(C#N)c(-c3ccc(F)cc3)nc12	72.6%
Cc1cc(O)c2c(c1)C(=O)C(c1c(C)cc3c(c1O)C(=O)C=CC3=O)=CC2=O	55%
Cc1ccc2c(n1)C(=O)C(Cl)=C(Nc1ccc(C(F)(F)F)cc1)C2=O	35.8%
Nc1cc(-c2c[nH]c3ccc(Cl)cc23)nc2cc(-c3c[nH]c4ccc(Cl)cc34)nn12	43.9%
O=C(N/N=C/c1ccc([N+](=O)[O-])o1)c1[nH]c2ccc(Br)cc2c1-c1ccccc1	-42.1% (active)
COc1cc2oc(-c3cccc(NC(=O)[C@@H](N)C(C)C)c3)cc(=O)c2c(OC)c1OC	105%
CC(=O)N1N=C(c2cc3ccccc3oc2=O)CC1c1cn(-c2ccccc2)nc1-c1ccc(C)cc1 (centres undefined)	107%
O=C1c2c(c3c4cc(Br)ccc4[nH]c3c3ccc4ccccc4c23)C(=O)N1CCO	96.7%
C#Cc1nc(C2=C(C)C(O)/C(=N/O)C2)cs1 (centres undefined)	-37.9% (active)
C/C(=N\O)[C@H]1C[C@]23CC[C@]4(C)[C@H](CC[C@@H]5[C@@]6(C)CC/C(=N/O)C(C)(C)[C@@H]6CC[C@]54C)[C@H]2[C@H](C)C1(C)OC3	121%
CCOC(=O)c1c(NC(=O)c2ccc(C(F)(F)F)cc2)sc2c(CN3CCN(C)CC3)c(O)ccc12	-36.8% (active)
CC(C)C[C@H]1C(=O)O[C@H](C(C)C)C(=O)N(C)[C@@H](C(C)C)C(=O)O[C@H](C(C)C)C(=O)N(C)[C@@H](C(C)C)C(=O)O[C@H](C(C)C)C(=O)N1C	-51.3% (active)
O=S(=O)(Oc1ccc(-c2cn3ccsc3n2)cc1)c1cccc(C(F)(F)F)c1	101%
CCC1=Cc2cc(OC)ccc2OC12C=Cc1cc(OC)ccc1O2 (centres undefined)	-1.93% (active)
COc1ccc(-c2nnc(/N=C3/C(=O)Nc4ccc(Br)cc43)o2)cc1	60.4%
COc1cc(Cn2cc3c(c2)-c2onc(CN4CCOCC4)c2CC3)cc(OC)c1OC	99.9%
CCn1c(SCC(=O)Nc2cccc(C(=O)/C=C/c3cc(OC)c(OC)c(OC)c3)c2)nc2ccccc2c1=O	48%
COc1ccc(-n2c(SCc3n[nH]c(=S)o3)nc3ccc(Cl)cc3c2=O)cc1	109%
Nc1ccccc1NC(=O)c1ccc(NC(=O)C/C=C/c2cccnc2)cn1	8.93% (active)
COc1cc(/C=C/C(=O)c2cc(OC)c(OC)c(OC)c2)ccc1Oc1nc(NCCO)nc(N2CCOCC2)n1	-5.23% (active)
CC(C)(C)n1nnnc1C(Nc1nccs1)c1cc2cccc3ccc4cccc1c4c32 (centres undefined)	90.2%

SMILES	growth
CCOC(=O)c1ccc(NC2=CC(=O)C(C)=C(C)C2=O)cc1	53%
CC(=O)/C(N=Nc1ccc2oc(=O)ccc2c1)=C(\C)O	-15.3% (active)
CC1=C(C)C(=O)C(Nc2cccc(C(F)(F)F)c2)=C(Cl)C1=O	38.5%
C#Cc1nc(C2=C(C)C(=N\O)/C(=N/O)C2)cs1	81.7%
N#Cc1c(-c2cccs2)cc(-c2cnccn2)nc1SCC(=O)NNC(=S)Nc1ccc(F)cc1	122%
CC(=O)c1cc(C(=O)N2c3ccccc3Sc3ccccc32)n2c1ccc1ccccc12	14%
COc1cc(OC)c(S(N)(=O)=O)cc1C(=O)/C=C/c1ccccc1	5.25% (active)
Cc1cc(NS(=O)(=O)c2ccc(-c3cnc(C4CC4)o3)cc2)ccc1I	1.38% (active)
C=CCn1c(SCC(=O)Nc2ccc(C(=O)/C=C/c3cc(OC)c(OC)c(OC)c3)cc2)nnc1-c1c[nH]c2ccccc12	-15.1% (active)
C=C1CC[C@@H]2[C@](C)(CO)[C@H](O)CC[C@@]2(C)[C@@H]1C/C(O)=C1\CCOC1=O	95.3%
N#Cc1cnc2ccc(-c3cnc4n[nH]nc4c3)cc2c1N1CCc2cc(F)c(Cl)cc21	20.2%
NS(=O)(=O)c1ccc(-n2cc(CN3CCCCC3)nn2)cc1	101%
COc1cc(/C=C2\C(=O)Nc3ccccc32)ccc1OCc1ccc(Cl)cc1	113%
CCNCc1c(-c2cccc(OC(F)(F)F)c2)[nH]c2ccc(N3CCCC3)cc2c1=O	-8.31% (active)
Cc1ccc(S(=O)(=O)N(CC[C@@H]2C[C@H]2c2cc3ccccc3o2)S(=O)(=O)c2ccc(C)cc2)cc1	64.6%
[Cl][Ru].c1ccc(-c2cc(-c3ccccn3)nc(-c3ccccn3)c2)cc1.c1ccc(-c2ccnc3c2ccc2c(-c4ccccc4)ccnc23)cc1	-29.2% (active)
O=C(CCl)Nc1ccc(NC(=O)c2cc(Cl)ccc2O)c(Cl)c1	49.3%
Cc1[nH]c(C(=O)Nc2ccccc2OCc2cccc(C(=O)NC3CCCNC3)c2)c(Cl)c1Cl (centres undefined)	-53.9% (active)
COc1ccccc1N1CCN(C2=C(Cl)C(=O)c3ncccc3C2=O)CC1	12.5%
Cc1cc(C(NC(=O)CCCCCNc2cccc3c2C(=O)N(C2CCC(=O)NC2=O)C3=O)c2cccnc2)c(O)c2ncccc12 (centres undefined)	-31% (active)
CN1CCN(Cc2ccc(NC(=O)c3cncc(C#Cc4cnn5cccnc45)c3)cc2C(F)(F)F)CC1	-19% (active)
CC1=C(C)C(=O)C(Nc2ccc3c(c2)OCO3)=C(Br)C1=O	44.2%
O=S1SC(c2ccccc2)=NN1c1cc(F)cc(F)c1 (centres undefined)	32.2%
COc1cc2cc(Oc3ccc(NC(=O)Nc4cc(C(F)(F)F)cc(C(F)(F)F)c4)cc3)c(C)nc2cc1OCCN(C)C	109%
CCCC[n+]1ccc(SCC(=O)n2ccc3ccccc32)c2ccccc21	86.8%
